This is an account of results in PubChem BioAssay AID463082 (The Scripps Research Institute Molecular Screening Center, 2010).

In all, about 330,000 compounds went through this assay and about 4,900 (1.5%) were called active. Many of the other results were omitted from the sample, so actives are more common in it than they were. A number with no mark means an inactive call.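 Rule for the calls: active = inhibition above the mean inhibition across the screen plus 3 SD (cut at about 25% in these data); inactive = the rest.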

The target in the assay is Platelet-activating factor acetylhydrolase (Homo sapiens) (UniProt Q13093). Kind of assay: pPAFAH enzyme inhibitors, primary screen, biochemical, fluorescence polarization, human (AID 463082).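 Note: inhibitors block binding of the rhodamine activity-based probe so polarization drops; 0% = enzyme with DMSO and 100% = wells lacking pPAFAH.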 The note with it: recombinant pPAFAH, FP-rhodamine probe fluorescence polarization; at 3.39 µM; hits give high values. (In general: Polarisation of emitted light reports the rotation of a fluorescent probe.)
Chain of Platelet-activating factor acetylhydrolase (Homo sapiens) (Q13093 whole entry, looked up): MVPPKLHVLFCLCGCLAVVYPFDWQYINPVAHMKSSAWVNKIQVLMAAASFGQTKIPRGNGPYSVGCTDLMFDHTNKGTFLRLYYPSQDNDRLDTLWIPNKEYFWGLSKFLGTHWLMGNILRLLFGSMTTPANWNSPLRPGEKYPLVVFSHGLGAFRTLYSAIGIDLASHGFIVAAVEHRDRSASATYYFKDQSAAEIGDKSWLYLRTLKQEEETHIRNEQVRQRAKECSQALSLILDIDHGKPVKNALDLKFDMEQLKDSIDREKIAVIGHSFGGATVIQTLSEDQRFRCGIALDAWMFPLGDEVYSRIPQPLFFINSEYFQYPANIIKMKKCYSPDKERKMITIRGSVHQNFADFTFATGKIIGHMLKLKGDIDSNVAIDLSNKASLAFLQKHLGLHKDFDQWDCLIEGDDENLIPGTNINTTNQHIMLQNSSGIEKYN
In general, inhibition refers to the relative decrease from the control value, in per cent. As to `CC(C)NS(=O)(=O)c1ccc(OCC(=O)NC2CCCCCC2)cc1`, the inhibition is 6.56%.

For `C=CCn1c(Oc2ccc(C(=O)OC)cc2)nc2c1c(=O)n(C)c(=O)n2C`, the inhibition was -2.33%.

With `COc1ccccc1N1CC(C(=O)NCCN2C(=O)S/C(=C\c3cccnc3)C2=O)CC1=O` (stereo not drawn), the inhibition was 4.51%.

With `NC(=O)c1sc2nc3c(c(-c4ccccc4)c2c1N)CCC3`, the inhibition was 25.1% (active).

With `CCC(C(=O)OCC(=O)Nc1ccc(C(=O)Nc2ccc(OC)cc2)cc1)c1ccccc1` (stereo not drawn), the inhibition is 2.28%.

`CC(C)N1CCC(=NNc2ccc([N+](=O)[O-])cc2S(=O)(=O)N2CCOCC2)CC1`: the inhibition is 5.77%.

Consider `COc1ccc(OCC(=O)NCCc2ccc(S(N)(=O)=O)cc2)cc1`, for which the inhibition was -2.47%.

As for `Cc1ccc(/C=C2\SC(=S)N(CCC(=O)Nc3ccc(O)cc3)C2=O)cc1`, the inhibition is 4.61%.

As to `Cc1cc(O)c(Sc2ccccc2)c(=O)o1`, the inhibition is 3.25%.

For `O=C(COC(=O)c1ncc(Cl)c(Cl)c1Cl)NCc1ccccc1`, the inhibition is 14.3%.

Regarding `Cc1ccn2c(=O)nc(SCC(=O)NCc3ccc4c(c3)OCO4)nc2c1`, the inhibition was 10.4%.

Turning to `C/C(=N\NC(=O)COc1ccc(C)cc1[N+](=O)[O-])c1ccc2c(c1)OCCO2`, the inhibition was 4.11%.

Take `CN(C)c1ccc(C(=S)N2CCN(C(=S)Nc3ccc(Cl)cc3)CC2)cc1`: the inhibition is 1.77%.

Regarding `CSc1nnc(SCc2nc3sc(C(=O)O)c(C)c3c(=O)[nH]2)s1`, the inhibition is 49.9% (active).

As for `O=C1NN(c2ccccc2)C(=O)/C1=C/c1ccc(-c2cccc(C(=O)O)c2)o1`, the inhibition is 18.6%.

With `Cc1ccc(C2SCC(=O)N2c2ccccc2)cc1` (stereo not drawn), the inhibition is 2.44%.

Turning to `O=C(O)C(c1ccccc1)N1C(=O)/C(=C\c2ccc(-c3cccc(Cl)c3)o2)SC1=S` (stereo not drawn), the inhibition was 70.4% (active).

As to `O=C(NCc1ccc(F)cc1)C(c1ccccc1)N(C(=O)c1csnn1)C1CC1` (stereo not drawn), the inhibition was -2.59%.

Turning to `N#Cc1ccccc1S(=O)(=O)N1CCN(C(=O)c2cc(-c3ccccc3)nn2-c2ccccc2)CC1`, the inhibition is 0.65%.

On to `CN(CC(=O)Nc1ccc(OC(F)F)cc1)S(=O)(=O)/C=C/c1ccccc1`, for which the inhibition is 5.82%.

For `COc1ccc(C)cc1NC(=O)CSc1nnc(CC(=O)Nc2ccccc2F)n1C`, the inhibition is 4.03%.

For the molecule `CCOc1ccc(N/C(N)=N/c2nc(C)c(C)c(=O)[nH]2)cc1`, the inhibition is 5.08%.

As to `COC(=O)c1sc(N2CCN(Cc3ccccc3)CC2)nc1N`, the inhibition is 5.95%.

For `C=CCn1cnc2scc(-c3ccccc3)c2c1=O`, the inhibition was 0.46%.

As to `Cc1ccnc2nc(C(=O)Nc3nnc(-c4ccccc4)o3)nn12`, the inhibition is 8.88%.

As for `Cc1cc(=O)n2nc(N3CCCC(C(=O)NCc4cccc(Cl)c4)C3)sc2n1` (stereo not drawn), the inhibition is 1.7%.

As to `C=CCn1c(=S)[nH]c2scc(-c3ccco3)c2c1=O`, the inhibition is 42.6% (active).

For the molecule `COc1ccc(-c2csc(Cc3nc(O)cs3)n2)cc1`, the inhibition is 13%.

As to `COc1ccc(C2C(C#N)=C(N)Oc3cc(N)ccc32)cc1OC` (stereo not drawn), the inhibition was 26% (active).

Consider `C=CCC[C@H](Cc1ccc(F)cc1)C(=O)OC[C@@H](NC(=O)[C@@H](CC=C)CC(=O)N[C@H](CO)Cc1ccccc1)C(C)(C)C`, for which the inhibition is 4.14%.

Consider `COC(=O)CCCC1=CC2=CC(=O)C(C)(OC(=O)c3cccs3)C(=O)C2=CN1c1cccc(C#N)c1` (stereo not drawn), for which the inhibition is 7.86%.

Turning to `Cc1cccc(C)c1NC(=O)CCS(=O)(=O)c1cccc2nsnc12`, the inhibition is -6.43%.

With `COc1cccc(NC(=O)NCCN2CCCCC2)c1`, the inhibition was 3.86%.

For the molecule `CCOC(=O)c1cc(C#N)c(N2CCCCC2)nc1-c1ccccc1`, the inhibition was 4.27%.

Consider `CCN(CC)S(=O)(=O)c1ccc(N2CCN(C)CC2)c(NC(=O)Nc2ccccc2F)c1`, for which the inhibition is 33.1% (active).

For the molecule `CC(C)Oc1c(Br)cc(Br)cc1/C=N/NC(N)=S`, the inhibition was 1.45%.

For `COc1ccc(C(=O)Nc2cc(C)c(NC(=O)c3ccccc3OC)cn2)cc1`, the inhibition was 2.94%.

In the case of `COc1cccc(CNc2nc(C(F)(F)F)nc3ccccc23)c1`, the inhibition was 2.55%.

`CN(CC(=O)NC1CCCCC1)S(=O)(=O)c1cccc2cccnc12`: the inhibition was 14.6%.

As to `Cc1cc(C)cc(OCC(=O)Nc2ccc(N3CCOCC3)cc2N2CCOCC2)c1`, the inhibition is 4.92%.

In the case of `O=C(Nc1ccc(F)c([N+](=O)[O-])c1)C1CCCO1` (stereo not drawn), the inhibition is -1.09%.

Consider `Cc1ccc(-c2nc(SCC(=O)Nc3ccccc3OC(F)F)c3c(C)c(C(=O)O)sc3n2)cc1`, for which the inhibition was 1.04%.

`O=C(COc1ccc(/C=N/NS(=O)(=O)c2ccccc2)cc1)NCCc1ccccc1`: the inhibition is 4.79%.

In the case of `COc1cccc(/C=N/NC(=O)c2[nH]nc3c2CCc2ccccc2-3)c1O`, the inhibition was 43.7% (active).

In the case of `COc1ccccc1N1CC(O)=C(c2nc3ccccc3s2)C1=N`, the inhibition was 32.9% (active).

Consider `Cc1ccc(CNC(=O)COc2ccc(S(=O)(=O)NC(C)C)cc2)cc1`, for which the inhibition is -3.29%.

Take `Cc1cccc(NC(=S)NCCc2ccc(F)cc2)c1C`: the inhibition was 3.05%.

`C=CC[C@@H](CC(=O)N[C@@H](CO)Cc1ccccc1)C(=O)NCCOC(=O)[C@@H](CC=C)CC(=O)OC(C)(C)C`: the inhibition is 1.4%.

For the molecule `Cc1cc(C(=O)CSc2nc(N)cc(=O)[nH]2)c(C)n1-c1cccc(F)c1`, the inhibition is 56.4% (active).

For the molecule `CCS(=O)(=O)c1ccc(-c2cccc(NC(=O)c3ccc(Br)o3)c2)nn1`, the inhibition is -0.56%.

In the case of `Cc1cccc(-c2nc(Nc3ccc(O)cc3)c3ccccc3n2)c1`, the inhibition was 26.7% (active).

As to `COc1ccc(S(=O)(=O)Nc2cccc3c2O[C@H](CN(C)S(=O)(=O)c2ccc(OC)cc2)[C@@H](C)CN([C@H](C)CO)C3=O)cc1`, the inhibition is 3.76%.

Consider `COc1ccc(/C=N/NC(=O)c2ccc3c(c2)OCCO3)c(OC)c1`, for which the inhibition is 11.5%.

Take `Oc1ccc(N=Nc2nccs2)c(O)c1`: the inhibition was 37.2% (active).

Turning to `CCN(CCCNC(=O)CCn1c(=O)[nH]c2ccsc2c1=O)c1ccccc1`, the inhibition is 4.5%.

Consider `Nc1scc(-c2ccncc2)c1Cl`, for which the inhibition is 5.7%.

In the case of `Cc1ccccc1NC(=O)c1cc(S(=O)(=O)Nc2cccc(C(=O)O)c2)ccc1Cl`, the inhibition was 2.58%.

With `COc1ccc(-c2cc(=O)oc3cc(OCC(=O)N(C)C4CCS(=O)(=O)C4)ccc23)cc1` (stereo not drawn), the inhibition was 2.24%.

For the molecule `CCCCc1nc(NCCN)c(C#N)c2c1CSC(C)(C)C2`, the inhibition was 4.91%.

As to `CC1CCCCC1NC(=O)COC(=O)Cc1ccc(Br)cc1` (stereo not drawn), the inhibition was 23.6%.

Turning to `Cc1ccc(NC(=O)c2csc3c2CCCC3)cc1`, the inhibition was 1.78%.

As for `COCC1CCCN(Cc2nc(-c3ccc4c(c3)OCO4)no2)C1` (stereo not drawn), the inhibition is 0.91%.

In the case of `CC(=O)Oc1c(C(=O)c2nnc(C)o2)c(=O)n(Cc2ccccc2)c2ccccc12`, the inhibition was 4.19%.

As for `COC(=O)[C@@]12CCCN1[C@H](c1ccc(-c3ccc(F)cc3)c(OC)c1)[C@H]1C(=O)N(C)C(=O)[C@H]12`, the inhibition was -3.21%.

`O=C(Oc1cccc(C(=S)N2CCOCC2)c1)c1cccc(Cl)c1`: the inhibition is 7.68%.

In the case of `CCOC(=O)c1c(C)oc2cc(Br)c(OCC(N)=O)cc12`, the inhibition is -0.28%.

For the molecule `CN(C(=O)COC(=O)c1cc(-c2ccco2)nc2ccccc12)C1CCS(=O)(=O)C1` (stereo not drawn), the inhibition was 30.1% (active).

As to `Cc1cc(=O)oc2c(C)c(OCC(=O)NCCc3ccc(S(N)(=O)=O)cc3)ccc12`, the inhibition is 1.13%.

Turning to `CN(C)S(=O)(=O)c1cccc(NC(=S)N/N=C/C(=O)c2ccccc2)c1`, the inhibition is 12.9%.

For the molecule `CCN(CC)C(=O)[C@H]1CC(CC(=O)NCc2ccco2)C(=O)N2CCc3c([nH]c4ccccc34)[C@]12C` (stereo partly drawn), the inhibition was -0.35%.

Turning to `CCCCN1C(=O)C(=O)N(CC(=O)Nc2cccc(C(C)=O)c2)C1=O`, the inhibition was -0.13%.

On to `Cc1cccc(-n2c(C)cc(/C=N\NC(=O)c3cccs3)c2C)c1`, for which the inhibition is 22%.

With `Cc1ccccc1Nc1nnc(SCC(=O)c2cc3ccccc3o2)s1`, the inhibition was 2.17%.

Consider `CCn1c(Cc2cccs2)nnc1SCC(=O)c1ccc(C)cc1`, for which the inhibition was 9.49%.

`CCCn1c(SCC(=O)c2ccc3c(c2)OCCO3)nnc1C(C)C`: the inhibition is 3.84%.

For `Cc1nc2ccccc2c(=O)n1-c1ccc(F)c(NC(=O)c2cccs2)c1`, the inhibition is -0.28%.

`COC(=O)c1c(C)oc(C)c1S(=O)(=O)NCc1ccc(Cl)cc1`: the inhibition is -8.68%.

As for `CCCCN1C(=O)/C(=C2/Sc3ccc(Cl)cc3N2CC)SC1=S`, the inhibition was 3.72%.

As to `O=C(OCCO)c1cc(Cl)c(C(=O)OCCO)cc1Cl`, the inhibition is 1.07%.

As to `CCCCOc1ccc(NC(=O)[C@@H]2CCCN2C(=O)C2CCN(S(=O)(=O)c3ccc(C)cc3)CC2)cc1`, the inhibition is 11.9%.

In the case of `COc1ccc(CN2CC(C(=O)NCCN3CCN(c4ccccc4F)CC3)CC2=O)cc1` (stereo not drawn), the inhibition is -3.16%.

As for `CC(C)(C)OC(=O)NCCCC1=CC2=CC(=O)C(C)(OC(=O)c3ccco3)C(=O)C2=CO1` (stereo not drawn), the inhibition is 33.5% (active).

Regarding `COc1ccc(C(CNC(=O)c2cccc(S(=O)(=O)Nc3ccccc3Cl)c2)N2CCOCC2)cc1` (stereo not drawn), the inhibition was -3.75%.

Regarding `O=[N+]([O-])C(=c1ccc2c(c1)N1C3=C(CCCC3)CC3CCCCC31N=2)[N+](=O)[O-]` (stereo not drawn), the inhibition is 33.6% (active).

Turning to `Cc1ccc2nc(-c3ccc(SCC(=O)Nc4cc(C)on4)nc3)[nH]c2c1`, the inhibition was -7.51%.

Take `O=c1ccc2c(-c3ccccc3S(=O)(=O)O)c3ccc(O)c(O)c3oc-2c1O`: the inhibition was 70% (active).

As for `CC[C@]12c3[nH]c4cc(CCC(=O)N(C)C)ccc4c3CCN1C(=O)[C@@H](CC(=O)NCC13CC4CC(CC(C4)C1)C3)C[C@@H]2C(=O)N1CCN(C(=O)C2CC2)CC1`, the inhibition was 1.87%.

For `Cc1ccc(-n2c(C)cc(/C=N\NC(=O)CC(=O)NC(C)C)c2C)cc1`, the inhibition is 1.94%.
